Test results taken from PubChem BioAssay (EPA / NIEHS).
The source made the active and inactive calls. The calls were made as follows: active = hit-call score of the fitted dose curve at least 0.9, where 1 is the maximum; inconclusive = response in the unintended direction; inactive = score below 0.9.

The molecules below were run against Peroxisome proliferator-activated receptor gamma (Homo sapiens) (UniProt P37231) (assay: OT_PPARg_PPARgSRC1_1440: Odyssey Thera (OT) 24-hour Protein-Complementation Assay for Peroxisome Proliferator-activated Receptor Gamma/ SRC-1 Co-activator (AID 2283388);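 also: nuclear to cytoplasmic ratio of reconstituted Venus YFP fluorescence in fixed imaged cells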).
Peroxisome proliferator-activated receptor gamma (Homo sapiens), sequence (P37231 whole entry, looked up, the tested form may be a part): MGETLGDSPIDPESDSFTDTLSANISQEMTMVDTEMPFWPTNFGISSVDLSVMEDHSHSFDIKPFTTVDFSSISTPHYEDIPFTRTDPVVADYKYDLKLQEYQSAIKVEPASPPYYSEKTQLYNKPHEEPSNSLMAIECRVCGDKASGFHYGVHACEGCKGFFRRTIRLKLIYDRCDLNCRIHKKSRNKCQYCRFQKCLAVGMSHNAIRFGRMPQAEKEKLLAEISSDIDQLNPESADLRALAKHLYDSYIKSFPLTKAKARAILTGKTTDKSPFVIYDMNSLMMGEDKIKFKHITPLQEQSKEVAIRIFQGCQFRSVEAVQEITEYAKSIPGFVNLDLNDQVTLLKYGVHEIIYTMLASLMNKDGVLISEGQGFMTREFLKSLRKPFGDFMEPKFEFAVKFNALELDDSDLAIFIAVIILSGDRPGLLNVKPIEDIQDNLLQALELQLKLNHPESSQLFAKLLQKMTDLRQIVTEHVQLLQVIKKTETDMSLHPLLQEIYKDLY
Outline: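 Readout is the 488 nm N/C fluorescence ratio from fixed, Draq5-stained HEK293T cells after 24 h compound exposure. Cells carried transiently transfected PPARg and SRC-1 fused to Venus fragments, transfected 48 h before treatment.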
With `CCOC(=O)CC(SP(=S)(OC)OC)C(=O)OCC` (configuration not stated) the outcome was “inactive”. For `CS/C(C)=N/OC(=O)N(C)SN(C)C(=O)O/N=C(\C)SC`, the outcome was “inactive”. With `OC(c1ccc(Cl)cc1)(c1cncnc1)c1ccccc1Cl` (configuration not stated) the outcome was “inactive”. `C=CCC1=C(C)C(OC(=O)C2C(C=C(C)C)C2(C)C)CC1=O` (configuration not stated) was tested, and the outcome was “inactive”. For `CC(C)Oc1cc(-n2nc(C(C)(C)C)oc2=O)c(Cl)cc1Cl`, the outcome was “inactive”. In the case of `Oc1ccccc1-c1ccccc1`, the outcome is reported as “inactive”. In the case of `CO/C=C(/C(=O)OC)c1ccccc1Oc1cc(Oc2ccccc2C#N)ncn1`, the outcome is reported as “inactive”. `N#CC(CCc1ccc(Cl)cc1)(Cn1cncn1)c1ccccc1` (configuration not stated) was tested, and the outcome was “inactive”. In the case of `COc1nc(NC(C)C)nc(NC(C)C)n1`, the outcome is reported as “inactive”. `CNC(=S)S` was tested, and the outcome was “inactive”. With `C=CCC1=C(C)[C@@H](OC(=O)[C@@H]2[C@@H](C=C(C)C)C2(C)C)CC1=O` the outcome was “inactive”. With `CCNc1nc(Cl)nc(NCC)n1` the outcome was “inactive”. For `CON(C)C(=O)Nc1ccc(Cl)c(Cl)c1`, the outcome was “inactive”. For `CCOc1cc(Oc2ccc(C(F)(F)F)cc2Cl)ccc1[N+](=O)[O-]`, the outcome was “inactive”. For `CC1=C(C(=O)Nc2ccccc2)SCCO1`, the outcome was “inactive”. In the case of `CC1COC(Cn2cncn2)(c2ccc(Oc3ccc(Cl)cc3)cc2Cl)O1` (configuration not stated), the outcome is reported as “inactive”. With `CCON=C(CC)C1=C(O)CC(c2c(C)cc(C)cc2C)CC1=O` (configuration not stated) the outcome was “inactive”. `Cc1cc(Cl)ccc1OCC(=O)O` was tested, and the outcome was “inactive”. `CCCCNC(=O)n1c(NC(=O)OC)nc2ccccc21` was tested, and the outcome was “inactive”. `CCCC1COC(Cn2cncn2)(c2ccc(Cl)cc2Cl)O1` (configuration not stated) was tested, and the outcome was “inactive”. `CCNc1nc(Cl)nc(NC(C)C)n1` was tested, and the outcome was “inactive”. For `CCOC(=O)C(Cl)Cc1cc(-n2nc(C)n(C(F)F)c2=O)c(F)cc1Cl` (configuration not stated), the outcome was “inactive”.
